Data published in PubChem BioAssay (NCI).
The panel holds about 83,000 compounds, 20% with a hit somewhere; the sample as a whole holds those more often.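 For each line, cells grew in 96-well plates with the test compound present at a single concentration for 48 hours.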 Values without a mark were called inactive. Calls of active or inactive are those of the source. The calls were made as follows: active = growth percent below 10; inactive = the rest.

Assays:
Test in all cases: NCI-60 one-dose screen, 48 h (100 = growth as untreated, 0 = no growth, -100 = all killed)
Conditions in all cases: 10 µM unless noted
RPMI-8226 leukemia = tested on: RPMI-8226 leukemia
OVCAR-8 ovarian = tested on: OVCAR-8 ovarian
OVCAR-5 ovarian = tested on: OVCAR-5 ovarian
OVCAR-4 ovarian = tested on: OVCAR-4 ovarian
SK-OV-3 ovarian = tested on: SK-OV-3 ovarian
IGROV1 ovarian = tested on: IGROV1 ovarian
OVCAR-3 ovarian = tested on: OVCAR-3 ovarian
HS 578T breast = tested on: HS 578T breast
NCI/ADR-RES ovarian = tested on: NCI/ADR-RES ovarian
SR leukemia = tested on: SR leukemia

SMILES | growth (RPMI-8226 leukemia) | growth (OVCAR-8 ovarian) | growth (OVCAR-5 ovarian) | growth (OVCAR-4 ovarian) | growth (SK-OV-3 ovarian) | growth (IGROV1 ovarian) | growth (OVCAR-3 ovarian) | growth (HS 578T breast) | growth (NCI/ADR-RES ovarian) | growth (SR leukemia)
COC(=O)[C@]12CCC(C)(C)C[C@H]1[C@H]1C(=O)C[C@@H]3[C@@]4(C)c5c([nH]c6ccccc6c5=O)C(C)(C)[C@@H]4CC[C@@]3(C)[C@]1(C)CC2 | 34.9% | 59.2% | 80.7% | 49% | 86.4% | 94.5% | 63.2% | 87.1% | 49.6% | 
CC1=CC(C)(C)Nc2ccc(Cc3ccc4c(c3)C(C)=CC(C)(C)N4)cc21 |  |  | 89.7% | 72.2% | 105% | 92.7% | 97.4% | 103% | 100% | 118%
COc1cccc(-c2nc3sccn3c2-c2ccnc(NCCCNS(=O)(=O)c3c(Cl)cccc3Cl)c2)c1 | 4.47% (active) | 51.5% | 85.6% | 56.7% | 90.4% | 72.1% | 69.8% | 76.1% | 29.9% | 
Cn1c(O)c(N=NC(=O)c2cc(-c3ccccc3)on2)c2ccccc21 | 115% | 104% | 102% | 95.7% | 108% | 102% | 115% | 96.2% | 94.9% | 
COc1cccc(-c2nc3sccn3c2-c2ccnc(NCCNS(=O)(=O)c3ccc(F)cc3)c2)c1 | -14.1% (active) | 20.1% | 49.3% | 22.3% | 43.7% | 28.6% | 42% | 52.4% | 10.7% | 
CN(C)c1ccc(NC(=O)c2ccc(/C=C/C(=O)c3ncc[nH]3)cc2)cc1 |  | 26.6% | 95.4% |  | 64.2% | 69.8% | 25.7% | 88.1% | 64% | 5.75% (active)
O=C1/C(=C/c2cn(-c3ccccc3)nc2-c2ccccc2)SC(=S)N1CCc1ccccc1 | 102% | 105% | 107% | 103% | 109% | 108% | 107% | 104% | 107% | 
Cc1cc2nc3[nH]c4ccccc4c3nc2cc1C |  | 62.3% |  | 82.8% | 86.2% | -6.27% (active) | 92% | 1.63% (active) | 78.9% | 14.2%
CC(C)(C)N1CCC1CN (stereo unspecified) |  |  | 107% | 103% | 104% | 112% | 103% | 117% | 113% | 101%
CCC(=O)c1ccc(Cl)s1 | 104% | 101% | 105% | 109% | 114% | 118% | 112% | 103% | 104% | 
COc1cc2nc(N3CCCC3)nc(Nc3ccccc3)c2cc1OC | -19.8% (active) | -30.1% (active) | -40.5% (active) | 25.1% | 48.5% | 23.3% | -70.4% (active) | -24.2% (active) | 18.4% | 
CCCOc1ccc2nc(NC(=O)OC)[nH]c2c1 | 7.83% (active) | 3.91% (active) | 39.2% | 53.3% | 4.92% (active) | 36.9% | -46.8% (active) | 29.8% | -6.3% (active) | 
COc1cccc(-c2nc3sccn3c2-c2ccnc(NCCCNS(=O)(=O)c3cccc(Cl)c3)c2)c1 | -9.68% (active) | 26.3% | 78.9% | 32.6% | 67.7% | 50.7% | 58% | 69.2% | 13.4% | 
Cc1oc(-c2ccc(Cl)cc2Cl)cc1C(=O)Nc1nccs1 | 98.4% | 80% | 83.1% | 7.78% (active) | 89.8% | 81.6% | 101% | 77.1% | 89.6% | 
CN(C)S(=O)(=O)c1ccc(S(=O)(=O)Nc2cccc(Cl)c2N2CCCCC2)cc1 | 48% | 92% | 89.4% | 68.2% | 98.3% | 82.5% | 90.6% | 91.8% | 76.6% | 
